Only some compounds are listed: those with a hit (about 10% of all), similar ones and a draw of the others.
HPGD block: qHTS Assay for Inhibitors of HPGD (15-Hydroxyprostaglandin Dehydrogenase); 15-hydroxyprostaglandin dehydrogenase [NAD(+)] (Homo sapiens), P15428; purified HPGD, NADH fluorescence kinetic, PGE2 substrate; 150,000 tested, 4.3% active; Potency, µM, for inactives: top-dose activity change, negative = inhibition, most hits filed as inhibitors; note: potency is the fitted concentration of half-maximal effect
Target sequence (P15428 whole entry, looked up): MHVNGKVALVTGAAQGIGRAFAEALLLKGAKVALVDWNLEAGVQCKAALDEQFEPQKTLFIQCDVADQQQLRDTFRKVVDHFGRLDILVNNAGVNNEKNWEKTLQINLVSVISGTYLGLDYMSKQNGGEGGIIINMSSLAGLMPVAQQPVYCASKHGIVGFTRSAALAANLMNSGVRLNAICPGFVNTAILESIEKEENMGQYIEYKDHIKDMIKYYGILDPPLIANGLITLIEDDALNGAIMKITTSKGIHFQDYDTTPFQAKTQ
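20 nM HPGD preincubated 15 min at room temperature with compound in 50 mM Tris-HCl pH 8, 0.01% Tween 20. Started with 1 mM NAD+ and 30 uM prostaglandin E2; NADH fluorescence (360/450 nm) read 5 times over 30-s intervals, last minus first.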
LMNA splice mod: qHTS Assay for Modulators of Lamin A Splicing; HeLa LMNA splicing GFP/RFP minigene ratio, 48 h; 200,000 tested, 0.01% active; Potency, µM (top dose mostly 46.1 µM), for the others: at the top dose ratio change, negative = inhibition, most hits filed as inhibitors; AID 1487, 2009; active = well fitted inhibition curve with a large enough effect in the signal ratio, with a control signal flat, not every such curve was filed as active; inconclusive = small, poorly fitted or top-dose-only effect, or effect the other way, or a change in a side signal; the % refers to the signal ratio; note: potency is the fitted concentration of half-maximal effect
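S3 HeLa cells stably expressing lamin A-EGFP splicing minigene plus DsRed2, 600 cells/well, 48 h compound exposure at 37C. Laser-scanning cytometry; analysed as GFP (500-530 nm)/RFP (575-640 nm) total intensity ratio; 0.5% DMSO vehicle.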
Luc counter: Counterscreen for Luciferase (Kinase-Glo TM) Inhibition | Luciferin 4-monooxygenase (Photuris pensylvanica), Q27757 | Kinase-Glo luciferase, ATP luminescence, 8 min | Potency, µM (doses to about 38.3 µM), without a hit: at the top dose activity change, negative = inhibition, actives largely listed as inhibitors | 200,000 tested, 0.28% active | AID 1379, 2008; active = well fitted inhibition curve with a large enough effect; inconclusive = small, poorly fitted or top-dose-only effect; note: potency is the fitted concentration of half-maximal effect; nearly all actives have a fitted effect of over 60% in size
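Luminescence was the read-out, taken after 8-minute incubation at ambient temperature. Luciferase turned over luciferin with 10 uM ATP in imidazole pH 7.2 buffer containing KCl, MgCl2, Tween 20 and BSA.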
IMPase cell inh: qHTS Assay for Identifying the Cell-Membrane Permeable IMPase Inhibitors. inhibition (IP1 accumulation), % at 46.1 µM. AID 901, 2007. Inositol monophosphatase 1 (Rattus norvegicus), P97697. 120,000 tested, under 10 active. CHO-M1 cells, IP1 accumulation, HTRF TR-FRET ratio; active = well fitted curve in the direction sought with a large enough effect in the signal ratio, not every such curve was filed as active; inconclusive = small, poorly fitted or top-dose-only effect, or a change in a side signal; inactive = no such curve, though single readings can be large or run the other way; the % refers to the signal ratio;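 note: cells stimulated with carbachol in lithium chloride buffer; plate controls were DMSO basal wells for no effect and reference inhibitor wells for full effect; higher means more IMPase inhibition seen as more IP1 and lower FRET ratio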
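Carbachol-driven Gq signalling in CHO-M1 cells (2000/well) generates IP1. Compounds that block IMPase raise IP1 and so reduce the FRET signal from Eu-anti-IP1 and d2-IP1 after a 10 min room-temperature lysis.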
ALDH1A1 inh: qHTS Assay for Inhibitors of Aldehyde Dehydrogenase 1 (ALDH1A1); Aldehyde dehydrogenase 1A1 (Homo sapiens), P00352; Potency, µM (series often up to 75.3 µM), for inactives: at the highest dose activity, negative = inhibition, usual class: inhibitors; 220,000 tested, 7.3% active; AID 1030, 2008; Purified ALDH1A1, NADH fluorescence, propionaldehyde substrate;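 note: potency is the fitted concentration of half-maximal effect; plate controls were no enzyme wells and a reference inhibitor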
Target sequence (P00352 whole entry, looked up): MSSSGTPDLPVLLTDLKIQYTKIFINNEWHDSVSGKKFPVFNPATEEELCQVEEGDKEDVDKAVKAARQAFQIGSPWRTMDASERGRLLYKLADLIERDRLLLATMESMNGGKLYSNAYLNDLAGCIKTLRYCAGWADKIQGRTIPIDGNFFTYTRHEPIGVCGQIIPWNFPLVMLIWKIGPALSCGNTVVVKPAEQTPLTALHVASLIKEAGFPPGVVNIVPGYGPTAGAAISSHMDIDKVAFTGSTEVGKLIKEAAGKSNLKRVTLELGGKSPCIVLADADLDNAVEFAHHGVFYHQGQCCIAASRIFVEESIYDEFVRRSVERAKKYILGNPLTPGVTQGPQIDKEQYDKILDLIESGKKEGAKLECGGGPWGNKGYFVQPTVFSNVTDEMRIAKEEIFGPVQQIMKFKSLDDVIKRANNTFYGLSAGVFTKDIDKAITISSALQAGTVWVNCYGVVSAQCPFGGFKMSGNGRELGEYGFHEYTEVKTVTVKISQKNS
PNC assembly inh: High Content Assay for Compounds that inhibit the Assembly of the Perinucleolar Compartment | PC3M PTB-GFP, PNC prevalence imaging, 16 h; hits give low values | activity change (PNC), negative = inhibition, % at 10 µM | 140,000 tested, 3.1% active | AID 2417, 2010;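 active = readout at or below -70, meaning at least 70% loss of cells showing the perinucleolar compartment, a nuclear body marking cancer cells; inconclusive = readout between -30 and a set limit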;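 note: plate controls were DMSO wells for no effect and camptothecin positive control wells for full effect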
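Read-out is percentage of cells bearing a perinucleolar compartment, from automated 20x imaging of fixed, Hoechst-stained PC3M PTB-GFP cells. Cells were seeded 4 h, then exposed 16 h to compound (23 nl of library stock) in duplicate plates.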
* = called active by the depositor; ? = inconclusive; / = no result given; [ ] = another dose, or the depositor's remark. Unless noted, calls come from the whole dose curve; as a rule, active = well fitted inhibition curve with a large enough effect (not every such curve was filed as active); inconclusive = small, poorly fitted or top-dose-only effect, or another doubt; inactive = no such curve, though single readings can be large or run the other way. Unless noted, % is set by controls: 0 for no effect and ±100 for the full control effect.

SMILES	HPGD block	LMNA splice mod	Luc counter	IMPase cell inh	ALDH1A1 inh	PNC assembly inh
COC(=O)[C@H]1O[C@@H](c2cc(OC)c(C)c(OC)c2OCc2ccccc2)[C@H](C)[C@H]2O[C@@]12C	-3%	/	1%	/	-3%	/
CCCCn1nc(NC(=O)c2cccs2)c2cc3cc(OC)ccc3nc21	?	?	2%	2	?	?
O=C(c1cc(F)c(F)cc1Cl)N1CCOCC1	-17%	1%	-1%	-4	10%	19
Cc1ccc2c(CC(=O)OCc3csc(C)n3)coc2c1	-10%	-3%	3%	-1	6%	-100*
Nc1nnc(SCC(=O)Nc2sc3c(c2C(=O)c2ccccc2)CCCC3)s1	-20%	?	0%	/	13µM*	31
Cc1cc(NS(=O)(=O)c2ccc(NC(=O)COc3ccccc3Br)cc2)no1	/	/	/	-6	/	/
COc1ccccc1C(=O)NNC(=S)NC(=O)c1sc2ccccc2c1Cl	-10%	-11%	-4%	/	-11%	-25
C/C(=N\NC(=O)c1ccccc1NC(=O)c1ccc(Cl)cc1)c1ccncc1	/	?	1.3µM*	/	0%	/
CCCN1C(=O)SC(CC(=O)Nc2ccc(C)cc2)C1=O (stereo not given)	-16%	-7%	-1%	10	22µM*	-100*
O=C(C1CC1)N1CCN(c2nc3c(Cl)cccc3s2)CC1	/	3%[46 µM]	/	/	/	/
O=C1C(C=NCc2ccncc2)=C(O)c2ccccc21	-11%	0%	21%	-8	6%	42
Cc1ccc(/C=C2\C(=O)Nc3ccccc32)o1	-23%	?	-2%	6	7.9µM*	-8
COc1ccc(-n2c(C)c(C(C)=O)c(C(C)=O)c2C)cc1	-4%	-2%	-4%	2	8%	-14
N/N=C1/CC(=O)NC(=O)N1	?	/	0%[7.66 µM]	/	?	/
O=c1c2ccccc2nc(N/N=C/c2ccc(O)cc2)n1O	13µM*	-8%	11µM*	5	10µM*	?
COc1ccc(C(=O)N2CCCC2)cc1	6.3µM*	7%	-10%	15	-14%	-29
O=c1c(-c2cccc(F)c2)nc2cncnc2n1C1CC1	-10%	/	0%	/	-1%	/
COc1ccccc1-c1ccc(Nc2cccc(C(F)(F)F)c2)nn1	-6%	-9%	13%	22	0%	-15
CCOc1ccc(S(=O)(=O)Nc2nc3ccc(OC)cc3s2)cc1	-23%	-2%	18%	-1	5%	2
CCOC(=O)Cn1c(-c2nonc2NC(=O)c2ccccc2F)nc2ccccc21	?	?	3%	2	?	-108*
Cc1ccc(N(C)C(=O)Cn2ncc3c([nH]c4ccccc43)c2=O)cc1C	/	-10%[46 µM]	/	/	/	/
N#CCCS(=O)(=O)c1ccccc1	-4%	/	-3%	/	-6%	/
COCCNC(=O)c1csc2c1CCCC2	16µM*	5%	1%	4	-8%	?
CC(=O)Nc1ccc(C2=NN(C)C(=NCc3ccccc3)SC2)cc1	/	5%[46 µM]	0%	/	2.8µM*	/
O=c1c2ccccc2nnn1CSc1nc2ccccc2[nH]1	-3%	-11%	-2%	9	21%	-20
SMILES	HPGD block	LMNA splice mod	Luc counter	IMPase cell inh	ALDH1A1 inh	PNC assembly inh
CCOC(=O)c1sc(NC(=O)COC(=O)Cn2cnc3ccccc32)c(C(=O)OCC)c1C	-2%	6%	2%	7	?	-97*
CN1C(=O)c2ccc(C(=O)NCc3ccccc3)cc2C1=O	-9%	-1%	4%	1[1.84 µM]	?	-92*
CC(C)(C)C1CCC(=NNC(=O)CN(c2ccccc2)S(=O)(=O)c2ccccc2[N+](=O)[O-])CC1 (stereo not given)	-20%	-7%	1%	/	10µM*	26
Cc1cc(C)c2sc(NC(=O)c3ccc(S(=O)(=O)N4CCOCC4)cc3)nc2c1	/	20%[46 µM]	/	/	/	/
CCC(CC)c1nnc(NC(=O)c2ccc(N3CCCCC3)c([N+](=O)[O-])c2)s1	-26%	9%	1%	/	0.79µM*	?
O=C(NCCCN1CCOCC1)c1cc(C(=O)C2CCCCC2)c[nH]1	/	11%[46 µM]	-1%	/	25µM*	/
COc1ccc(Nc2ncnc3ccccc23)cc1	-4%	-3%	-6%	11	14%	?
COC(=O)CSc1ccc(S(=O)(=O)N2CCCCCC2)cc1[N+](=O)[O-]	/	/	0%	/	10µM*	/
CC1CCCN(C(=O)C(C)Sc2nc(-c3ccccc3)cc(C(F)(F)F)n2)C1 (stereo not given)	16µM*	?	1%	2	-12%	?
Cc1nc(-c2ccc(S(=O)(=O)N3CCN(c4ccccc4F)CC3)cc2)co1	/	-9%[46 µM]	/	/	/	/
Cc1nn2c(nc(N3CCCCC3)c3ccccc32)c1C=O	?	-4%	3%	/	-6%	?
Cc1ccc(S(=O)(=O)NCCN=C(CN2CCCC2)NS(=O)(=O)c2ccc(C)cc2)cc1	1%	4%	-2%	1	4.5µM*	?
Cc1ccc(N=C2CSC(=O)N2)cc1	/	/	3%	/	6%	/
CCc1ccc(S(=O)(=O)Nc2cccc(-c3ccc(N4CCOCC4)nn3)c2)cc1	/	-11%[46 µM]	/	/	/	/
C/C=C\C1=C(CO)C(=O)C2O[C@]2(CC=C(C)C)C1=O (stereo not given in full)	/	/	/	/	-1%[13.5 µM]	/
Cc1nn(CCc2n[nH]c(=S)n2C)c(C)c1Br	-12%	6%	-2%	-2	-14%	19
Cc1ccc(NCc2nnc(SCC(=O)Nc3cccc(O)c3)n2CC2CCCO2)c(C)c1 (stereo not given)	-8%	7%	-1%	-4	4µM*	?
O=C(N/N=C(\c1ccccc1)c1ccccn1)c1cccc([N+](=O)[O-])c1	/	17%[46 µM]	-1%	/	18µM*	/
N#C/C(=C/c1cn(CC(=O)O)c2ccccc12)C(=O)Nc1ccccc1	/	?	4%	/	25µM*	/
Nc1ccc(-c2cnc(-c3ccc(N)cc3)nc2)cc1	?	-1%	1%	-5	?	-123*
COc1cccc(NC(=O)c2sc3nc(C)c(C(=O)Nc4ccc(C)cc4C)c(-c4cccs4)c3c2N)c1	/	/	/	-9	/	/

High-throughput results (PubChem BioAssay)
